According to PubChem BioAssay AID371 (SRMLSC, 2006):
Screen size: about 3,300 compounds; about 280 (8.5%) were called active. This is one part of a sample in which actives are shown more often than they occur.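 The calls were made as follows: active = mean growth inhibition over the two runs of 50% or more; inactive = mean growth inhibition under 50%.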

Assay: A549 NSCLC cell proliferation inhibitors – ATP luminescence, human non-small cell lung line, primary screen (AID 371);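 also: compound exposure lasted 72 h before the ATP read; 0% = untreated cell signal and 100% = no luminescence left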
Details: at 10 µM, active compounds read high

Growth inhibition, inactive:
COc1cc(C)nc(Oc2ccc(=O)n(C)n2)n1 -3.96%
Cc1nnc(SCC(=O)N2CCOCC2)c2ccccc12 -4.15%
COC(=O)CSc1ncnc2c1sc1nc(-c3ccco3)c3c(c12)CC(C)(C)OC3 4.18%
O=C(NC1CCCCC1)Nn1c(-c2ccccc2)nc2ccccc2c1=O 5.81%
Cc1cc(=O)oc(C)c1C(=O)NCC(C)NC(=O)c1c(C)cc(=O)oc1C (stereo not drawn) 0.25%
O=C1CC(NCc2ccc3c(c2)OCO3)C(=O)N1Cc1ccc2c(c1)OCO2 (stereo not drawn) 0.14%
O=C(NC1CCCCC1)[C@H](O)[C@@H](O)C(=O)NC1CCCCC1 -22.3%
CC1(C)CC(=O)C(C=NCCN2CCN(C(=O)C34CC5CC(CC(C5)C3)C4)CC2)=C(O)C1 3.05%
CC(=O)O[C@]1(C(C)=O)CC[C@H]2[C@@H]3C[C@H](C)C4=CC(=O)CC[C@]4(C)[C@H]3CC[C@@]21C 50%
CCCCNC(=O)N1CCOCCOCCN(C(=O)NCCCC)CCOCCOCC1 2.12%
N=c1ncn(CC(O)CN2CCOCC2)c2nc(N3CCOCC3)[nH]c12 (stereo not drawn) -5.31%
COc1ccc(C2=Nn3c(nnc3-c3cccnc3)SC2)cc1OC 25%
C=CCNc1nc(-c2cccc(OC)c2O)nc2ccccc12 24.3%
CSc1nc(C)c2c(c1C#N)CCCC2 11.1%

Growth inhibition, active:
Fc1ccc2[nH]c3c(N4CCN(C5CCCCC5)CC4)ncnc3c2c1 86%
COc1cccc(-c2nc(N3CCCCC3C)c3ccccc3n2)c1O (stereo not drawn) 61.7%
CCCCCC(=O)O[C@]1(C(C)=O)CC[C@H]2[C@@H]3CCC4=CC(=O)CC[C@]4(C)[C@H]3CC[C@@]21C 73.5%
Cc1[nH]nc(-c2ccc(O)cc2O)c1Oc1ccccc1 56.1%
